Screening results (PubChem BioAssay)
The list is not random: actives were taken first. Their share in the collection is about 0.9%.
SRC1 TRFRET art: flags TR-FRET format artefacts in PPARgamma SRC-1 recruitment agonist screen; TR-FRET detection artefact counter-screen, emission ratio; active compounds read high; TR-FRET ratio at 8 µM; 99,000 compounds, 0.34% hits; in the data active = TR-FRET ratio above about 2300
SRC3 TRFRET art: TR-FRET artefact, counter-screen to PPARgamma/SRC-3 agonist assay; PPARgamma/SRC-3 format; active compounds read high; TR-FRET ratio at 8 µM; 99,000 compounds, 0.39% hits; AID 1048
PPARg SRC1 recr: promotes SRC-1 coactivator recruitment by human PPARgamma. activation, % at 8 µM. 200,000 compounds, 0.41% hits. PPARgamma-SRC-1 coactivator recruitment biochemical assay. P37231. AID 631; in the data active = activation above about 19%;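 note: 0% = DMSO and 100% = reference agonist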
Target sequence (P37231 whole entry, looked up): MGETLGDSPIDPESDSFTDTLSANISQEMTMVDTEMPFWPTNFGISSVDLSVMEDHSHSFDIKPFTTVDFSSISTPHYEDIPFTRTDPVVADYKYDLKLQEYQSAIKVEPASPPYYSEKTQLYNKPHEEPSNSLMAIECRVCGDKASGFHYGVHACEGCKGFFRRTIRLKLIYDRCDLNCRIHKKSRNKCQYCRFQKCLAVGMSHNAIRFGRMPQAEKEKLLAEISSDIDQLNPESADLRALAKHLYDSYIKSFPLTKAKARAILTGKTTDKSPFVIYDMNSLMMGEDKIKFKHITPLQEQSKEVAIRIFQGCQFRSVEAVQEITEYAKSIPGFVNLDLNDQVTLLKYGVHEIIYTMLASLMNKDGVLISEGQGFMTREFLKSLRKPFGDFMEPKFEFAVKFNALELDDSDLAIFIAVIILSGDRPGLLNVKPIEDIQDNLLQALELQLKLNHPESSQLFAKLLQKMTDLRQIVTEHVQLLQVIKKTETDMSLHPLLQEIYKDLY
PPARg SRC-2 ag: PPARgamma-driven SRC-2 recruitment agonism; PPARgamma LBD-SRC-2 recruitment, biochemical; activation, % at 8 µM; 200,000 compounds, 0.34% hits; in the data active = activation above about 22%;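 note: 0% = vehicle and 100% = reference agonist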
TR-FRET SRC-2 ct: counter-screen for PPARgamma SRC-2 recruitment agonists: TR-FRET artefact. active compounds read high. TR-FRET ratio at 8 µM. 200,000 compounds, 0.4% hits
PPARg SRC3 recr: agonists of human PPARgamma SRC-3 coactivator recruitment. biochemical PPARgamma/SRC-3 coactivator recruitment assay. P37231. activation, % at 8 µM. 200,000 compounds, 0.26% hits; in the data active = activation above about 23%;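 note: 0% = DMSO and 100% = reference agonist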
Starred values were filed as active, the others as inactive; / = no result given. Cut-off read from the data, not from the text of the source, unless noted: active = TR-FRET ratio above about 2000; inactive = the rest.

SMILES	SRC1 TRFRET art	SRC3 TRFRET art	PPARg SRC1 recr	PPARg SRC-2 ag	TR-FRET SRC-2 ct	PPARg SRC3 recr
COc1ccc(NS(=O)(=O)c2c(C)n(C)c(=O)n(C)c2=O)cc1OC	/	/	-4	24*	1716	3
COC(=O)c1ccc(CNC(=O)COC(=O)Cc2ccsc2)cc1	1779	1439	-10	1	1494	-6
O=S(=O)(c1ccccc1Cl)N1CCC(O)(c2cccnc2)CC1	1581	1639	-8	0	1428	-5
Cc1cc(C)cc(-n2c(C)cc(/C=N/NC(=O)c3ccncc3)c2C)c1	2092	1610	1	4	1986*	1
C=CCn1c(=O)c2ccccc2n2c(SCC(=O)c3ccccc3)nnc12	/	/	8	1	1556	27*
O=C(N/N=C/c1ccco1)c1ccc(NC(=O)c2ccccc2Cl)cc1	2163	1694	13	7	1979*	3
Cc1cc2cc(CN3C(=O)c4ccccc4C3=O)ccc2n1C	2104	2708*	2	6	1840	0
Cc1onc(-c2c(F)cccc2Cl)c1C(=O)NC(=S)NCc1cccnc1	1659	1393	0	-5	1330	0
O=c1c2cnn(-c3ccccc3)c2nc(-c2cccs2)n1-c1cccc(Cl)c1	1717	2389*	3	0	1669	11
CC(=O)c1ccc(NC(=O)COC(=O)c2ccccc2Sc2ccccc2C#N)cc1	1874	2465*	-3	0	1691	0
CCOc1ccc(CCNC(=O)C2=C(C)C(=O)OC23CCCCC3)cc1OCC	1915	1605	4	4	1577	3
COc1cccc(C2C(C(=O)c3cc4ccccc4o3)=C(O)C(=O)N2CCN(C)C)c1OC (configuration not stated)	/	/	18	20	1961	28*
CCCSc1ncnc2c1oc1ccccc12	/	/	7	2	1525	4
Cc1nc2c(c3c1[nH]c1ccccc13)C(O)CC(C)(C)C2 (configuration not stated)	1692	1520	0	-5	1681	1
CCCCn1c(-c2cc(Cl)ccc2OC)n[nH]c1=S	/	/	14	22*	1787	19
Cc1ccc2c(c1)Oc1ccc(NC(=O)CCl)cc1C(=O)N2	1606	1411	-7	-3	1435	2
COc1ccccc1NC(=O)CCN1C(=O)c2ccccc2S1(=O)=O	1733	1520	9	3	1681	4
COc1ccccc1Cn1c(=O)c2ccccc2n2c(SCc3csc(C)n3)nnc12	1673	1479	-2	2	1535	-1
COc1ccc(-c2csc(NNC3=NCCCCC3)n2)cc1	1628	1498	3	7	1429	5
C=CCn1c(SCc2ccc(C(=O)OC)cc2)nnc1-c1sc(N)nc1C	1914	1516	12	2	1972*	5
Cn1c(=O)n(C)c2cc(NC(=O)c3ccccc3[N+](=O)[O-])c(Br)cc21	1816	1726	1	12	1997*	4
CC1(C)CC(=O)C2=C(C1)N=C1SCCC(=O)N1C2c1cccc([N+](=O)[O-])c1 (configuration not stated)	1874	1610	9	2	1577	3
CC(=O)c1sc(Nc2ccc(C)cc2)nc1C	2030	1514	6	9	1619	2
Nc1ccccc1C#CCCCCO	1639	2204*	-5	-7	1361	20
CCc1cc2c(=O)c(-c3nc(C)cs3)c(CCCC(=O)O)oc2cc1O	1835	1707	4	2	1611	4
SMILES	SRC1 TRFRET art	SRC3 TRFRET art	PPARg SRC1 recr	PPARg SRC-2 ag	TR-FRET SRC-2 ct	PPARg SRC3 recr
O=c1c2cccnc2[nH]c(=S)n1Cc1ccccc1	1836	1522	1	3	1514	2
COc1ccc(S(=O)(=O)N2CCN(C3Cc4ccccc4C3)CC2)cc1	1748	2079*	-6	-1	1352	6
N#Cc1cccc(NC(=O)CSc2ccc3c4c(cccc24)C(=O)c2ccccc2-3)c1	/	/	6	6	1641	19
O=C(COc1ccccc1)Nc1nc(-c2ccc(S(=O)(=O)N3CCOCC3)cc2)cs1	/	/	16	12	2563*	19
COC(=O)c1sc(NC(=S)NC(=O)c2ccccc2F)nc1C	2321*	1927	13	12	2016*	14
Cc1nc(N2CCCCC2C)c2c(C)c(C(=O)Nc3cccc(C(F)(F)F)c3)sc2n1 (configuration not stated)	2035	1608	13	8	1633	4
COC(=O)c1sccc1NC(=O)COc1ccc(F)cc1Cl	1762	1622	8	-3	1751	1
Cc1c(-c2ccccc2)sc2nc[nH]c(=S)c12	2247	2134*	10	6	1886	9
CNC(=S)N1N=C(c2ccccc2)CC1c1ccc(OC)c(OC)c1 (configuration not stated)	2320*	1736	16	15	1694	7
CC1CCN(S(=O)(=O)c2ccc(C(=O)Nc3sccc3C(N)=O)cc2)CC1	/	/	29*	-2	1507	-1
COc1ccc(/C(N)=N/OC(=O)CN(C)S(=O)(=O)c2ccccc2)cc1	1709	1502	0	6	1684	5
Cc1ccc(CSC2=Nc3ccccc3C3=NC(=O)CN23)cc1	1885	1397	-7	-3	1488	5
CCO[C@@H]1OC(C(=O)N2CCN(Cc3ccc4c(c3)OCO4)CC2)=C[C@H](c2csc3ccccc23)[C@H]1CCCO	2146	1578	9	23*	1593	6
COc1ccc(Nc2nc(-c3ccccc3)c(C(=O)Nc3cccnc3)s2)cc1	2466*	2178*	17	16	1853	19
O=C(CCn1nnc2ccccc21)NNC(=O)C1CCCCC1	1683	1387	7	3	1598	-1
Cc1nc(SCC(=O)Nc2ccc(F)cc2)c2oc3ccccc3c2n1	/	/	30*	2	1446	4
O=C(COc1ccc(Cl)cc1)Nc1nc(-c2ccc(S(=O)(=O)N3CCOCC3)cc2)cs1	/	/	13	10	2847*	24
Clc1ccccc1-c1nnc2sc(-c3ccc(Br)o3)nn12	/	/	5	12	1961	18
CCOc1nc(-c2ccccc2)ccc1-c1noc(-c2cccs2)n1	/	/	34*	3	1549	-5
Cc1cc(=O)oc2c(C(=O)/C=C\c3cccs3)c(O)ccc12	1766	1335	2	-1	1427	-3
CCN1CCN(c2ccc(NC(=O)CCc3c(C)nc4c(-c5ccc(F)cc5)c(C)nn4c3C)cc2)CC1	1588	1659	1	2	1552	8
Cc1nc(SCC(=O)Nc2ccc(F)cc2)c(C#N)c(C)c1CC(=O)c1ccc(Br)cc1	/	/	22*	8	1535	8
O=C(O)C1=C(OCc2ccccc2)C(=O)NCC1	1814	1770	3	8	1759	2
